Several values for one entry are separate records, joined by “and”; a condition that tells them apart may be missing. Equal values may be shown once. Inconclusive results are not listed. Some structures have more than one record in an assay (separate samples or runs), and their calls can disagree. Activity calls are given as the source filed them. Rule for the calls, unless noted: active = hit-call score of the fitted dose curve at least 0.9, where 1 is the maximum; inactive = score below 0.9.
Columns and labels:
[1] = read-out: Thyroid Hormone Responsive (THRSP), THRSP (gene 7069); experiment: LTEA_HepaRG_THRSP: Life Technologies and Expression Analysis (LTEA) Assay for Thyroid Hormone Responsive (THRSP) using HepaRG (AID 2283536); conditions: mRNA level, 48 h; actives raise or lower the signal
Method in brief: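 Differentiated human HepaRG cells were exposed in duplicate for 48 h in serum-free induction medium to eight concentrations (top 100 uM, half-log steps, 0.5% DMSO). Expression was quantified by TaqMan qRT-PCR, normalized to ACTB, GAPDH and POLR2A, with bidirectional fitting against DMSO.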

[2] = read-out: UDP glucuronosyltransferase (UGT1A1), UGT1A1 (gene 54658); experiment: LTEA_HepaRG_UGT1A1: Life Technologies and Expression Analysis (LTEA) Assay for UDP glucuronosyltransferase (UGT1A1) using HepaRG (AID 2283538); conditions: mRNA level, 48 h; actives raise or lower the signal
Method in brief: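 Human liver HepaRG cultures receive test chemical for 48 h, up to 100 uM in 0.5% DMSO, with phenobarbital induction controls. UGT1A1 mRNA is measured by qRT-PCR and normalized to ACTB, GAPDH and POLR2A.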

[3] = read-out: UDP glucuronosyltransferase (UGT1A6), UGT1A6 (gene 54578); experiment: LTEA_HepaRG_UGT1A6: Life Technologies and Expression Analysis (LTEA) Assay for UDP glucuronosyltransferase (UGT1A6) using HepaRG (AID 2283539); conditions: mRNA level, 48 h; actives raise or lower the signal
Method in brief: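 Differentiated HepaRG cells, ~100,000/well, were exposed for 48 h in serum-free induction medium with 0.5% DMSO to 8-point half-log series topping at 100 uM, in duplicate. mRNA measured by Fluidigm TaqMan qRT-PCR, normalized to ACTB, GAPDH and POLR2A.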

[4] = read-out: X-box binding protein 1 (XBP1), XBP1 (gene 7494); experiment: LTEA_HepaRG_XBP1: Life Technologies and Expression Analysis (LTEA) Assay for X-box binding protein 1 (XBP1) using HepaRG (AID 2283540); conditions: mRNA level, 48 h; actives raise or lower the signal
Method in brief: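 Differentiated human HepaRG cells in serum-free induction medium exposed 48 h in duplicate to eight half-log concentrations up to 100 uM in 0.5% DMSO. XBP1 mRNA measured by Fluidigm TaqMan qRT-PCR, normalized to ACTB, GAPDH, POLR2A; bidirectional fitting against DMSO.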

[5] = LTEA_HepaRG_LDH_cytotoxicity: Cytotoxicity Assessment in the Life Technologies and Expression Analysis (LTEA) Assay (AID 2283563; active = hit-call score of the fitted dose curve at least 0.9, where 1 is the maximum;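 for AC50: LDH activity released into spent culture medium as a marker of cell death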)
Method in brief: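 Differentiated HepaRG cells in serum-free induction medium, exposed 48 h in duplicate to 8 half-log concentrations up to 100 uM in 0.5% DMSO. Cytotoxicity from LDH measured in spent medium, fit relative to DMSO.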

[6] = ATG_XTT_Cytotoxicity: Cytotoxicity Assessment in the Attagene TRANS-FACTORIAL HepG2 Assay (AID 2283584; active = hit-call score of the fitted dose curve at least 0.9, where 1 is the maximum)
Method in brief: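 HepG2 cells transiently transfected with GAL4-UAS multiple reporter units, dosed 24 h; cytotoxicity read by XTT as loss of signal versus DMSO baseline.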

[7] = biological target: Cellular tumor antigen p53 (Homo sapiens) (UniProt P04637); experiment: TOX21_p53_BLA_p2_ratio: Tox21 HCT-116 p53 Agonism Beta-lactamase Assay, Ratio, Phase 2 (AID 2283592; active = hit-call score of the fitted dose curve at least 0.9, where 1 is the maximum)
Sequence of Cellular tumor antigen p53 (Homo sapiens) (P04637 whole entry, looked up): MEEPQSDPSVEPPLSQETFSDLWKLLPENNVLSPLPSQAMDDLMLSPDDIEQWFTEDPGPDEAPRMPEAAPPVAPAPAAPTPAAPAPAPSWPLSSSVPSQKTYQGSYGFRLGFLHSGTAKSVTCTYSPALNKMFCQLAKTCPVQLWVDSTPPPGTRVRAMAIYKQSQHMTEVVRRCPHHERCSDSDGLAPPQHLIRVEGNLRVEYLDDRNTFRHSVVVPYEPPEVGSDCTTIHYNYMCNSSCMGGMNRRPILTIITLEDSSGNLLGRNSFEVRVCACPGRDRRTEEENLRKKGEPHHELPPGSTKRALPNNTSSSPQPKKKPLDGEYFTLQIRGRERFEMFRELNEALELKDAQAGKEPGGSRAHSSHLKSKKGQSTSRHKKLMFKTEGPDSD
Method in brief: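 HCT-116 cells with p53-responsive beta-lactamase reporter, 4000 cells/well, preincubated 5 h, then compound in DMSO (217-fold dilution) for 16 h at 37C. CCF4-AM substrate 2 h at room temperature; 460/530 nm emission ratio fitted upward versus DMSO.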

[8] = TOX21_p53_BLA_p3_viability: Viability Assessment in the Tox21 HCT-116 p53 Agonism Beta-lactamase Assay, Phase 3 (AID 2283593; active = hit-call score of the fitted dose curve at least 0.9, where 1 is the maximum;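 note: cells exposed to compound for 16 h before reading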)
Method in brief: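 HCT-116 cells (4000/well) rested 5 h at 37C, then got DMSO compounds by pin tool (217-fold dilution) for 16 h at 37C, 5% CO2. After the bla read, CellTiter-Glo was added and luminescence read at 30 min, room temperature.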

[9] = TOX21_p53_BLA_p2_viability: Viability Assessment in the Tox21 HCT-116 p53 Agonism Beta-lactamase Assay, Phase 2 (AID 2283591; active = hit-call score of the fitted dose curve at least 0.9, where 1 is the maximum;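 note: compound exposure lasted 16 h at 37 °C; actives lower the ATP signal meaning cytotoxicity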)
Method in brief: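 HCT-116 p53-bla cells (4000/well) rested 5 h at 37C, then received compounds in DMSO (217-fold dilution) for 16 h at 37C, 5% CO2. After the CCF4 read, CellTiter-Glo was added; ATP luminescence was read after 30 min at room temperature.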

Measured: AC50

C=CCC1=C(C)C(OC(=O)C2C(C=C(C)C)C2(C)C)CC1=O (stereo not given)
inactive: [1] | [2] | [3] | [4] | [5] | [6] | [7]
active: [8] 65.3 µM

COC(=O)c1ccccc1C(=O)OC
inactive: [1] | [2] | [3] | [4] | [5] | [7] | [8]

CC1COC(Cn2cncn2)(c2ccc(Oc3ccc(Cl)cc3)cc2Cl)O1 (stereo not given)
active: [1] 7.86 µM | [2] 50 µM | [3] 63.9 µM | [5] 58.7 µM | [7] 21.4 µM
inactive: [4] | [8]

N#Cc1cc(Br)c(O)c(Br)c1
active: [1] 22.6 µM | [2] 17 µM | [3] 23.5 µM | [4] 10.5 µM | [5] 66.8 µM | [7] 40 µM and 56 µM
inactive: [9] | [8]

O=C(Nc1ccccc1)Nc1ccnc(Cl)c1
inactive: [1] | [7] | [8]
active: [2] 79.6 µM | [3] 76.8 µM | [4] 72.1 µM | [5] 39.4 µM

N#Cc1nn(-c2c(Cl)cc(C(F)(F)F)cc2Cl)c(N)c1S(=O)C(F)(F)F (stereo not given)
inactive: [6] | [7] | [8]
active: [1] 27.3 µM | [2] 37.6 µM | [3] 44.8 µM | [4] 68.6 µM | [5] 34.2 µM

C=CCC1=C(C)[C@@H](OC(=O)[C@@H]2[C@@H](C=C(C)C)C2(C)C)CC1=O
inactive: [1] | [2] | [3] | [4] | [7] | [8]

O=C(O)COc1nc(Cl)c(Cl)cc1Cl
inactive: [1] | [2] | [3] | [4] | [5] | [7] | [8]

Cc1ccc(-c2c(Cl)nc(C#N)n2S(=O)(=O)N(C)C)cc1
active: [1] 6.18 µM | [2] 37.4 µM | [3] 27.4 µM | [4] 90.6 µM | [5] 8.94 µM | [7] 8.72 µM
inactive: [8]

COc1nc(C)nc(NC(=O)NS(=O)(=O)c2ccccc2Cl)n1
inactive: [7]

CCOC(=O)CC(SP(=S)(OC)OC)C(=O)OCC (stereo not given)
inactive: [1] | [2] | [3] | [4] | [5] | [7] | [8]
active: [8] 43.3 µM

CCCCNC(=O)n1c(NC(=O)OC)nc2ccccc21
inactive: [1] | [3] | [4] | [5]
active: [2] 18.6 µM | [7] 11 µM and 9.55 µM

CS/C(C)=N/OC(=O)N(C)SN(C)C(=O)O/N=C(\C)SC
active: [2] 29.1 µM
inactive: [1] | [3] | [4] | [5] | [7]

O=C(O)c1nc(Cl)ccc1Cl
inactive: [1] | [2] | [3] | [4] | [5] | [7] | [8]

CCON=C(CC)C1=C(O)CC(c2c(C)cc(C)cc2C)CC1=O (stereo not given)
inactive: [3] | [4] | [5] | [7] | [8]
active: [1] 50 µM | [2] 27.9 µM

Reference: PubChem BioAssay (EPA / NIEHS)
